Test results from PubChem BioAssay (NCI).
Compounds without any hit were thinned out: in the full panel of roughly 79,000, 15% have a hit. Cut-off read from the data, not from the text of the source: active = growth inhibition above about 70%; inactive = the rest.

What was measured:
[1] = NCI Yeast Anticancer Drug Screen. Data for the rad50 strain (AID 155);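 note: 0% = growth of vehicle-only cultures of the same strain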; details: S. cerevisiae rad50 strain growth inhibition; at 50.0 µM; hits give high values
In short: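 DNA repair mutant yeast, compound exposure, growth read-out; inhibition is taken relative to vehicle.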

[2] = NCI Yeast Anticancer Drug Screen. Data for the mec2-1 strain (AID 157); details: S. cerevisiae mec2-1 strain, at 50.0 µM, hits give high values
In short: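 Mutant yeast (mec2-1) grown with compound; growth inhibition relative to vehicle control reported.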

[3] = NCI Yeast Anticancer Drug Screen. Data for the sgs1 mgt1 strain (AID 161);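 note: 0% = growth of cultures given vehicle only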; details: S. cerevisiae sgs1 mgt1 strain, at 50.0 µM, hits give high values
In short: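 This yeast growth screen uses a strain with defined DNA-repair lesions; compound-treated growth is compared with vehicle-treated growth.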

[4] = NCI Yeast Anticancer Drug Screen. Data for the cln2 rad14 strain (AID 165);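 note: 0% = growth equal to vehicle treated cultures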; details: S. cerevisiae cln2 rad14 strain, at 50.0 µM, hits give high values
In short: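 Readout is yeast growth inhibition versus vehicle-treated controls, using a strain with cln2 and rad14 alterations exposed to compound.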

[5] = NCI Yeast Anticancer Drug Screen. Data for the bub3 strain (AID 167); details: S. cerevisiae bub3 mutant strain, at 50.0 µM, hits give high values
In short: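 In this screen, a yeast mutant lacking normal mitotic checkpoint function is challenged with compound. Relative growth versus vehicle gives the inhibition value.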

[6] = NCI Yeast Anticancer Drug Screen. Data for the mlh1 rad18 strain (AID 175); details: S. cerevisiae mlh1 rad18 strain growth inhibition; at 50.0 µM; hits give high values
In short: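 Genetically defined yeast (DNA repair-deficient) exposed to compounds; growth inhibition determined relative to vehicle.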

Measured: growth inhibition

C/C(CC(C)C)=N/NC(N)=S
inactive: [1] 14.9% | [2] 0.7% | [3] 1.35% | [4] -23.1% | [5] 32.6% | [6] 30.4%

O=C(CC(c1ccccc1)N1CCCCC1)OCC1CCCO1 (stereo unspecified)
inactive: [1] -0.85% | [2] -13.7% | [3] -4.1% | [4] -44.5% | [5] -1.85% | [6] 14.3%

OC1COC(O)(CNCCc2c[nH]c3ccc(OCc4ccccc4)cc23)C(O)C1O (stereo unspecified)
inactive: [1] -25.5% | [2] 7.25% | [3] -18.2% | [4] -49.7% | [5] -20.7% | [6] 19.1%

CSC(=S)Nc1nc2ccc(Cl)cc2s1
inactive: [1] -1.45% | [2] 6.75% | [3] 15.3% | [4] 3.15% | [5] 17.7% | [6] 3.2%

CC(C)N(CC(=O)O)CC(=O)O
inactive: [1] -0.95% | [2] -13.4% | [3] -21.1% | [4] -5% | [5] -22.9% | [6] -16.4%

O=C(O)/C=C/C=C/c1ccccc1
inactive: [1] 8.9% | [2] 8.95% | [3] 49.9% | [4] -2.7% | [5] 16.4% | [6] 32.8%

Oc1cccc2c(O)cccc12
inactive: [1] 0.55% | [2] 22.8% | [3] 26.4% | [4] -9.55% | [5] 25.5% | [6] 32.8%

Cc1cc(Cl)ccc1NC(=O)C1C(=O)N(c2ccc(Cl)cc2C)C(=O)/C1=N\NC(N)=S (stereo unspecified)
inactive: [1] -16.6% | [2] -6.6% | [3] -22.5% | [4] -0.25% | [5] -2.5% | [6] -27.1%

O=[N+]([O-])c1ccc(Oc2ccc3ccccc3c2)c([N+](=O)[O-])c1
inactive: [1] -1.4% | [2] -17.9% | [3] 1.8% | [4] -56.5% | [5] -9.75% | [6] -14.3%

Cn1c2ccccc2c2c3ccc[n+](C)c3ccc21
inactive: [1] 8% | [2] -2.9% | [3] 8.7% | [4] -57.5% | [5] -0.1% | [6] 2.1%

BrC1(Br)C2CC/C=C/CCCCC21 (stereo unspecified)
inactive: [1] -10.1% | [2] 13.9% | [3] 20.9% | [4] -1.85% | [5] -3.05% | [6] -27.1%

CCCCC/C(C)=N\NC(N)=S
inactive: [1] 15.6% | [2] -6.15% | [3] -15.9% | [4] 1.85% | [5] 19.8% | [6] -2.5%

Oc1ccc(-c2ccc(O)cc2O)c(O)c1
inactive: [1] -1.45% | [2] -20.9% | [3] -1.85% | [4] 7.45% | [5] 0.35% | [6] 14.2%

COc1ccc(C2c3cc4c(cc3OC(C)(OC)C2C)OCO4)cc1 (stereo unspecified)
inactive: [1] -33.5% | [2] -6.8% | [3] -3.25% | [4] -14.8% | [5] 19.8% | [6] 14.7%

c1ccc2c[n+](Cc3ccc4ccccc4n3)ccc2c1
inactive: [1] 13% | [2] -4.3% | [3] 4.05% | [4] -60% | [5] -9.9% | [6] 9.9%

O=S(=O)(N1CCCCC1)N1CCCCC1
inactive: [1] 2.3% | [2] -0.85% | [3] 0.85% | [4] 8.85% | [5] 10.2% | [6] -2.4%

C=C(C)C(=O)OCC(CC)(COC(=O)C(=C)C)COC(=O)C(=C)C
inactive: [1] -9.25% | [2] -19.6% | [3] 8.35% | [4] -2.05% | [5] 18.6% | [6] 0%

C=CCN(CC=C)/N=N/c1nc[nH]c1C(N)=O
inactive: [1] 28.1% | [2] 8.55% | [3] 14.7% | [4] 5.75% | [5] -5.55% | [6] 22.1%

Nc1cc(NC(=O)CO)cc(C(=O)O)c1
inactive: [1] 14.2% | [2] -1.15% | [3] -1% | [4] -0.4% | [5] 4.05% | [6] 7.1%

CCOCC/C(C(=O)O)=C(\CC)C(=O)O
inactive: [1] 9.15% | [2] 2.55% | [3] 0% | [4] 8.7% | [5] -22.8% | [6] 9.05%

CCC(O)(c1ccc(OC)cc1)C(c1ccc(OCc2ccccc2)cc1)c1ccc(OCc2ccccc2)cc1 (stereo unspecified)
inactive: [1] 18.9% | [2] -22.2% | [3] 5.5% | [4] 10.8% | [5] -10.1% | [6] -12.9%

Cn1c(=O)c2[nH]c(=S)[nH]c2n(C)c1=O
inactive: [1] -5.85% | [2] -20.7% | [3] -3% | [4] 11.1% | [5] -18.2% | [6] -4.75%

CCOC(=O)/C(C#N)=C/NC(N)=O
inactive: [1] -2.55% | [2] 3.05% | [3] -10.1% | [4] -10% | [5] 1.95% | [6] -12.6%

O=c1c(Br)c(-c2ccccc2Br)[nH]c2ccccc12
inactive: [1] -1.25% | [2] 13.7% | [3] 11.3% | [4] 0.4% | [5] -3.45% | [6] -13.9%

O=P(O)(O)OC1C(OP(=O)(O)O)C(OP(=O)(O)O)C(OP(=O)(O)O)C(OP(=O)(O)O)C1OP(=O)(O)O.[Cu+2] (stereo unspecified)
inactive: [1] -18.1% | [2] -18.8% | [3] -14.7% | [4] -10.9% | [5] -9% | [6] -19.4%

Cc1ccc(C(=O)c2ccc(C)cc2)cc1
inactive: [1] -2.55% | [2] -4.45% | [3] 13% | [4] -3.7% | [5] 6.3% | [6] 15.1%

CC1(C)SC(C)(C)C1=O
inactive: [1] -13.6% | [2] -7.35% | [3] -0.6% | [4] -36.8% | [5] 2.05% | [6] -5.15%

CCOC(=O)c1c(-c2ccccc2)nn(CC(N)=O)c1CO
inactive: [1] -15.9% | [2] -5.15% | [3] 10.4% | [4] 23.1% | [5] 18.2% | [6] -10.7%

OCc1cccc(F)c1
inactive: [1] -15.4% | [2] -42.6% | [3] -31.4% | [4] 8.1% | [5] -21.4% | [6] -5.35%

CCCCNC(=O)OCCN=c1c2ccccc2ccc2ccccc12
inactive: [1] -25.6% | [2] -31.4% | [3] -9.95% | [4] 2.8% | [5] -1.3% | [6] -15.4%

CCN(CC)Cc1c(C)cccc1O
inactive: [1] -4.65% | [2] -4.35% | [3] -27.8% | [4] -49.5% | [5] -0.45% | [6] -16.4%

Cc1ccc2cccc([N+](=O)[O-])c2n1
inactive: [1] 15.8% | [2] -23.5% | [3] 3.75% | [4] 27.4% | [5] 1.2% | [6] 14.3%

Cc1cccc(-n2cccc2)c1
inactive: [1] -1.6% | [2] -13.8% | [3] 4.8% | [4] -10.7% | [5] -16.3% | [6] 4.75%

O=C(O)Cc1[nH]c(=O)[nH]c(=O)c1CCl
inactive: [1] -27.9% | [2] -7.75% | [3] -10.1% | [4] -1.3% | [5] -19.2% | [6] -18.1%

COc1ccc(N=Cc2ccc(C#N)cc2)cc1
inactive: [1] 9.4% | [2] -25.2% | [3] -7.15% | [4] 7.95% | [5] -12.8% | [6] -4.9%

CC(C)(C)C(C)(C)CC(N)=O
inactive: [1] 7.25% | [2] -15.7% | [3] -4.3% | [4] -3.6% | [5] 10.9% | [6] -9.1%

O=C1C=CC(=O)N1Cc1ccco1
inactive: [1] -3.7% | [2] -16.8% | [3] 5.9% | [4] 8.5% | [5] 10.1% | [6] -16.6%

N#CCCNCCNCCC#N
inactive: [1] -30.8% | [2] -2.25% | [3] -18.1% | [4] -68.2% | [5] -26.1% | [6] -26.4%

CC(CN(C)C)CN1c2ccccc2Sc2ccccc21 (stereo unspecified)
inactive: [1] -6.7% | [2] -2.4% | [3] -7% | [4] -2.95% | [5] 5.65% | [6] 8.35%

CC(=O)/C=c1\[nH]/c(=C\C=C\c2ccccc2)c(=O)n1/C=C1\C(=O)Oc2ccccc2C1=O
inactive: [1] -39.4% | [2] 7.1% | [3] 4.6% | [4] 24.6% | [5] -18.1% | [6] -46%

C#CCOC(=O)C(N)CS (stereo unspecified)
inactive: [1] -6.95% | [2] -20.3% | [3] -13.6% | [4] 9.8% | [5] -4.4% | [6] -13.7%
